Screening results deposited in PubChem BioAssay by National Center for Advancing Translational Sciences (NCATS).
An excerpt weighted towards active compounds, which were near 9% of everything screened.
12-LOX inh: ALOX12 (human) lipoxygenase inhibition; Potency, µM (titrated, usually from 108 µM), actives largely listed as inhibitors; purified 12hLO, xylenol orange hydroperoxide absorbance; AID 1671190; 580,000 tested, 1.1% active
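Hydroperoxide product was detected by ferrous iron/xylenol orange as the 573 to 405 nm absorbance ratio. Arachidonic acid at 40 uM (final) was turned over for 30 min at room temperature by 150 nM human 12hLO, pH 7.0 Hepes buffer, after 15 min compound preincubation.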
JMJD2A Tudor inh: inhibitors of human JMJD2A Tudor domain; AlphaScreen JMJD2A-Tudor / H3K4me3 peptide binding; Potency, µM (doses to about 114 µM), hits mostly inhibitors; 390,000 tested, 4.4% active; AID 504339; also: nearly all actives have a fitted effect of over 50% in size
Target sequence (O75164 whole entry, looked up, the tested form may be a part): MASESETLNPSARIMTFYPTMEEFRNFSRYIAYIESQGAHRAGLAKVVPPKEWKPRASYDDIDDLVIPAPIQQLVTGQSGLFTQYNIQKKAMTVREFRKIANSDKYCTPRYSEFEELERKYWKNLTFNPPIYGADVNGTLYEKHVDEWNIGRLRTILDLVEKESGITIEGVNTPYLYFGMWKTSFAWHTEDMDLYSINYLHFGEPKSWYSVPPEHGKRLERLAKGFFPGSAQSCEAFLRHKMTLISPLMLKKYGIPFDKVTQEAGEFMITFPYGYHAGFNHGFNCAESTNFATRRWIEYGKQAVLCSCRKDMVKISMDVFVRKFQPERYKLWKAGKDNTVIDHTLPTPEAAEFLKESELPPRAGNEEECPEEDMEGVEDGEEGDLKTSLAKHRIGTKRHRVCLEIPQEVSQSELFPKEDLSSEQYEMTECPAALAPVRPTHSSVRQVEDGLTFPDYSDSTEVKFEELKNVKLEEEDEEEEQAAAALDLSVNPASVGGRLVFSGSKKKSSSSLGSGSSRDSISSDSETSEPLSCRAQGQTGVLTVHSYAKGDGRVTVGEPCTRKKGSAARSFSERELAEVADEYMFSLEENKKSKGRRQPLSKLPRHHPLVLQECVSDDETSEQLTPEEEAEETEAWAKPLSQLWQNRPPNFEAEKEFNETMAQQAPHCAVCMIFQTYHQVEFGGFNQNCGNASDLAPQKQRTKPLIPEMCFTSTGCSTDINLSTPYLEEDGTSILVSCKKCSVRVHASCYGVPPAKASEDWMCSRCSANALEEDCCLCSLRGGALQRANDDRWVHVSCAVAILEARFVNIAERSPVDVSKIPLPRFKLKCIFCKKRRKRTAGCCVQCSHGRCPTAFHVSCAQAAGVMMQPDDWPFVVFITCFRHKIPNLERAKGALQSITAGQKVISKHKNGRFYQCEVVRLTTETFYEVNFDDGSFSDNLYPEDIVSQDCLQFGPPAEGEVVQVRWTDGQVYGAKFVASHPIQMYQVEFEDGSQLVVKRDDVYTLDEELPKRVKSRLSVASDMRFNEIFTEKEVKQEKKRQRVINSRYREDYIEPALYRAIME
G9a block: G9a (human) methyltransferase inhibition. G9a H3K9 monomethylation, AlphaScreen, 2 h. Q96KQ7. 350,000 tested, 8.8% active. AID 504332. Potency, µM (doses to about 102 µM), usual class: inhibitors; also: nearly all actives have a fitted effect of over 75% in size
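Step 1: enzyme (final 20 nM) with compound, 15 min RT. Step 2: substrate peptide 500 nM and SAM 20 uM, 2 h RT. Step 3: anti-H3K9me1 antibody and AlphaScreen beads, 10 min, then plate read.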
HP1b chromo inh: HP1-beta chromodomain-methylated histone interaction inhibition. AID 540317. Potency, µM (titrated, usually from 114 µM), actives largely listed as inhibitors. 390,000 tested, 0.56% active. AlphaScreen HP1-beta / biotin-H3K9me3 peptide binding; also: nearly all actives have a fitted effect of over 70% in size
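Compound inhibition of the preformed complex between 50 nM HP1-beta and 50 nM biotinylated H3K9me3 peptide was read by AlphaScreen. Buffer was PBS pH 7.4 with 0.01% Tween-20. Incubations ran 30 min at room temperature, with 10 ug/mL donor/acceptor beads.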
BAZ2B block: inhibitors of human BAZ2B bromodomain | Q9UIF8 | AlphaScreen BAZ2B-H3K14Ac peptide displacement | Potency, µM (highest dose often 114 µM), usual class: inhibitors | 360,000 tested, 4.4% active | AID 504333; also: nearly all actives have a fitted effect of over 60% in size
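BAZ2B (50 nM) with biotin-H3(5-23)K14Ac peptide (50 nM) in PBS pH 7.4, 0.01% Tween-20, preformed 30 min, then compound 30 min at room temperature; top concentration 110uM. AlphaScreen streptavidin donor/nickel chelate acceptor beads (10 ug/mL final), 20 min dark, signal read.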
PLK1 PBD block: inhibitors of human PLK1 polo-box domain binding | P53350 | Plk1 PBD binding of FITC phosphopeptide, fluorescence polarization | Potency, µM, most hits filed as inhibitors | 360,000 tested, 2.8% active; also: series mostly up to about 57 µM; nearly all actives have a fitted effect of over 65% in size
TbPYK confirm: Trypanosoma brucei pyruvate kinase inhibition, cherry-pick confirmation; 890 tested, 67% active; recombinant TbPYK, Kinase-Glo ATP luminescence; Potency, µM (top dose mostly 76.9 µM), usual class: inhibitors; shares compounds with PLK1 PBD block; also: nearly all actives have a fitted effect of over 70% in size
TbPYK orthogonal: TbPYK inhibition, orthogonal confirmation; recombinant TbPYK, ADP-Glo luminescence, 60 min; Potency, µM (highest dose often 76.9 µM), most hits filed as inhibitors; shares compounds with PLK1 PBD block; 890 tested, 62% active; also: nearly all actives have a fitted effect of over 75% in size
A number is an active result; – = inactive; ? = inconclusive; · = not tested or not shown; [ ] = dose if it differs, or a comment. Calls follow the shape of the dose curve; as a rule, active = well fitted curve in the direction sought with a large enough effect; inconclusive = small, poorly fitted or top-dose-only effect, or another doubt; inactive = no such curve, though single readings can be large; an effect the other way counts as inactive or inconclusive.

SMILES	12-LOX inh	JMJD2A Tudor inh	G9a block	HP1b chromo inh	BAZ2B block	PLK1 PBD block	TbPYK confirm	TbPYK orthogonal
COC(=O)c1ccc2c(=O)n(Cc3ccc(C(=O)NCCCN4CCC(C)CC4)cc3)c(=S)[nH]c2c1	?	–	35µM	–	–	–	18µM	16µM
O=c1[nH]c(/C=C\c2cccc(O)c2)nc(O)c1[N+](=O)[O-]	–	–	–	–	–	–	·	·
COCCNC(=O)c1ccc(Cn2c(=S)[nH]c3cc4c(cc3c2=O)OCO4)cc1	–	28µM	?	–	–	–	1.4µM	2µM
CC(C)Oc1nc(-c2ccccc2O)nc2ccccc12	–	–	–	–	–	–	·	·
Cc1cccc(C(=O)NCC(c2ccco2)N2CCc3ccccc32)c1 (stereo not drawn)	?	?	–[2.33 µM]	–	?	–	·	·
O=C(CCC1CCCN(C(=O)CCC(F)(F)F)C1)NCc1ccc(F)c(F)c1 (stereo not drawn)	–	–	–	–	–	–	·	·
Cc1cc(OCCCCCNCCO)ccc1Cl	–	–	–	–	–	–	·	·
Oc1ccc(/C=N/N2CCCCC2)c(O)c1O	–	8.9µM	1.6µM	–	?	11µM	32µM	35µM
O=C(O)CSc1nnc(CNc2cccc(C(F)(F)F)c2)n1Cc1ccco1	–	–	–	–	?	–	·	·
Cc1ccc(NC(=O)c2sc3ncn(CC(=O)N4CCN(c5ccccn5)CC4)c(=O)c3c2C)cc1Cl	–	–	?	–	–	–	·	·
COc1ccc(N(CC(=O)NCCSC(C)(C)C)S(C)(=O)=O)c(OC)c1	–	–	?	–	–	–	18µM	?
CC(C)CSc1nc(N2CCOCC2)c2c(c1C#N)CC(C)(C)SC2	–	–[11.4 µM]	?	–	–	?	·	·
COC(=O)c1ccc2nc(-c3ccco3)c(Cc3ccccc3C(F)(F)F)n2c1	?	·	·	·	·	?	?	?
CCCN1C(=O)S/C(=C\c2ccc(N3CCOCC3)o2)C1=O	40µM	?	4µM	?	–	–	?	40µM
O=C(N/N=C/c1ccc(N2CCOCC2)o1)c1cccc([N+](=O)[O-])c1	–	?	10µM	–	–	?	?	32µM
O=C1CC(c2ccccc2)NCCCCCCN1 (stereo not drawn)	–	·	·	·	·	·	·	·
Nc1c(C(=O)N2CCOCC2)sc2nc(N3CCOCC3)c3c(c12)CCCC3	40µM	?	10µM	–	–	27µM	7.9µM	14µM
Cc1ccc(-c2cc(C(=O)N3CCOCC3)c3ccccc3n2)o1	?	–	·	–	·	–	?	?
COc1ccc(-c2nnc3ccc(SCC(=O)N4CCN(c5ccccc5)CC4)nn23)cc1	32µM	?	·	–	·	–	?	?
CCOC(=O)c1c(NC(=O)c2c(-c3ccccc3)noc2C)sc(C)c1-c1ccccc1	–	–	–	–	–	–	·	·
O=C(Oc1cccnc1)c1cc(S(=O)(=O)N2CCOCC2)ccc1Cl	–	–	–[2.33 µM]	–	–	?	·	·
CN1CCN(S(=O)(=O)c2ccc(N3CCN(c4ccc(O)cc4)CC3)c([N+](=O)[O-])c2)CC1	?	32µM	7.9µM	71µM	?	–	11µM	18µM
COc1ccccc1C(=O)NC1CCN(C(=O)Nc2ccc(C)cc2)CC1	–	–	–	–	–	–	·	·
Cc1cc(O)cc(C)c1Cl	–	–	–	–	·	–	·	·
O=C1ON=C(c2ccc([N+](=O)[O-])cc2)/C1=C/c1ccccc1O	?	–	79µM	–	–	1.7µM	?	–
SMILES	12-LOX inh	JMJD2A Tudor inh	G9a block	HP1b chromo inh	BAZ2B block	PLK1 PBD block	TbPYK confirm	TbPYK orthogonal
CCCC1(C2CCN(C(=O)Cc3ccc(OC)cc3)CC2)NC(=O)N(CCc2cccs2)C1=O (stereo not drawn)	–	·	·	·	·	·	·	·
Cc1cc(CN(C)Cc2ccc(F)cc2)no1	–	·	·	·	·	·	·	·
Nc1c(C(=O)Nc2ccc(Cl)cc2)sc2nc(N3CCOCC3)c3c(c12)CCCC3	?	–	22µM	–	–	?	?	?
Cc1cc(NS(=O)(=O)c2ccc(NC(=O)/C=C/c3ccc(C)o3)cc2)nc(C)n1	–	22µM	8.9µM	–	–	8.4µM	7.9µM	11µM
O=C(Nc1ccc(C(=O)N2CCCC2)cc1)c1ccccc1	–	–	·	–	·	–	28µM	–
CCOC(=O)CCc1c(C)nc(SCCCn2c(=O)[nH]c3ccccc32)c(C#N)c1C	–	28µM	?	–	–	–	5.6µM	14µM
CC1(c2ccccc2)CC(C)(C)N(C(=O)C2CCCO2)c2ccccc21 (stereo not drawn)	–	–	–	–	–	–	·	·
O=C(N/N=C/c1ccc(N2CCCCC2)o1)c1ccccc1	–	50µM	10µM	?	–	?	32µM	32µM
CCOc1ccc(NS(=O)(=O)c2ccc(N)cc2)cc1	–	–	–	–	–	–	·	·
NC(=O)Cn1c(=O)n(Cc2ccco2)c(=O)c2c3c(sc21)CCCCC3	?	56µM	20µM	–	?	?	?	?
Oc1ccc(/C=N/Nc2nccnc2Cl)cc1	–	–	–[12.7 µM]	–	–	–	16µM	–
COc1cc2cc(CN(CCCO)S(=O)(=O)c3ccccc3)c(=O)[nH]c2cc1OC	–	–	–	–	–	–	·	·
Clc1ccc(CSc2nccn2Cc2ccccc2)cc1	?	3.2µM	–[0.501 µM]	–	?	–	1.3µM	1.1µM
COC(=O)c1ccc2nc(-c3ccco3)c(Cc3ccc(OC)cc3C)n2c1	?	·	·	·	·	27µM	7.1µM	7.9µM
C=C(CN(C)C)C(=O)c1cc(C)ccc1C	?	89µM	·	35µM	·	2.7µM	5.6µM	16µM
CN(C)c1cccc2c(C=C(C#N)C#N)ccc(N(C)C)c12	–	16µM	8.9µM	22µM	20µM	–	?	?
O=C1ON=C(c2ccccc2)/C1=C/c1ccc(-c2ccccc2[N+](=O)[O-])o1	4µM	28µM	7.1µM	50µM	22µM	0.95µM	32µM	?
COc1ccc(NC2=Nc3ccccc3N[C@@]23C[C@H]2CCCC(=O)N4CC[C@@H](C3)[C@@H]24)cc1	–	–	·	–	·	–	·	·
Cc1ccc(-n2nnc(-c3nsc(NC(=O)c4ccc(C)c(C)c4)n3)c2C)cc1	–	–	–	–	–	·	·	·
CCOC(=O)C1CCCN(C(=O)c2ccc(-c3ccc([N+](=O)[O-])cc3)o2)C1 (stereo not drawn)	?	?	–[2.33 µM]	?	?	30µM	?	?
CC(=O)CSc1nc(-c2ccccc2)[nH]c1S(=O)(=O)c1ccc(C)cc1	–	–	–	–	–	·	·	·
NCCCCC(=O)O	–	–	–	–	–	–	·	·
COc1cccc(NC(=O)c2sc3nc(N4CCOCC4)c4c(c3c2N)CCCC4)c1	–	–	?	–	–	?	?	?
